# The entries come from a sample that favours the strongest signals as a whole.
# B1: AFL6 (Aspergillus fumigatus), Q4WKJ1 (protein)
# chain: MSFHLTAEDIRIEDGHRLVARLRNADGDLQDASIDLNTCLGNDNGHFQWDGVDFSHSAQDVHFAIEGGGQVPVLRAQLANQDGEFQDADVNLSERIENINGEFVFH
# Legend:
# Assay in all cases: glycan array binding signal (z-score within array); higher = stronger binding
# Conditions in all cases: glycan notation: IUPAC condensed, linker removed
# [1] = target: Fuc(a1-2)Gal(b1-3)GalNAc(a1-3)[Fuc(a1-2)]Gal(b1-4)Glc
# How it was run: (§1)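 The binding signal is a Z-score computed within each array. Data were drawn from 3228 arrays in the Consortium for Functional Glycomics database, restricted to those with a known protein sequence. Scores were averaged over arrays of the same protein sequence at different concentrations or buffers, and over linkers, and negative values can be taken as non-binding.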
# [2] = target: Fuc(a1-2)Gal(b1-3)GlcNAc(b1-2)Man(a1-3)[Fuc(a1-2)Gal(b1-3)GlcNAc(b1-2)Man(a1-6)]Man(b1-4)GlcNAc(b1-4)GlcNAc
# How it was run: as §1
# [3] = target: Fuc(a1-2)Gal(b1-4)Glc6S
# How it was run: as §1
# [4] = target: Fuc(a1-2)Gal(b1-4)GlcNAc6S
# How it was run: as §1
# [5] = target: Fuc(a1-2)[Gal(a1-3)]Gal(b1-3)GlcNAc
# How it was run: as §1
# [6] = target: Fuc(a1-2)[Gal(a1-3)]Gal(b1-3)GlcNAc(b1-6)GalNAc
# How it was run: as §1
# [7] = target: Fuc(a1-2)[Gal(a1-3)]Gal(b1-4)GlcNAc(b1-2)Man(a1-3)[Fuc(a1-2)[Gal(a1-3)]Gal(b1-4)GlcNAc(b1-2)Man(a1-6)]Man(b1-4)GlcNAc(b1-4)GlcNAc
# How it was run: as §1
# [8] = target: Fuc(a1-2)[GalNAc(a1-3)]Gal
# How it was run: as §1
# [9] = target: Fuc(a1-2)[GalNAc(a1-3)]Gal(b1-4)GlcNAc(b1-3)GalNAc
# How it was run: as §1
# [10] = target: Gal(a1-3)Gal(b1-3)GlcNAc(b1-2)Man(a1-3)[Gal(a1-3)Gal(b1-3)GlcNAc(b1-2)Man(a1-6)]Man(b1-4)GlcNAc(b1-4)GlcNAc
# How it was run: as §1
# [11] = target: Gal(a1-4)Gal(b1-4)GlcNAc(b1-3)Gal(b1-4)Glc
# How it was run: as §1
# [12] = target: Gal(b1-3)GalNAc(b1-3)Gal
# How it was run: as §1
# [13] = target: Gal(b1-3)GlcNAc(b1-3)Gal(b1-4)GlcNAc
# How it was run: as §1
# [14] = target: Gal(b1-3)GlcNAc(b1-3)Gal(b1-4)GlcNAc(b1-2)[Gal(b1-3)GlcNAc(b1-3)Gal(b1-4)GlcNAc(b1-6)]Man(a1-6)[Gal(b1-3)GlcNAc(b1-3)Gal(b1-4)GlcNAc(b1-2)Man(a1-3)]Man(b1-4)GlcNAc(b1-4)[Fuc(a1-6)]GlcNAc
# How it was run: as §1
# [15] = target: Gal(b1-3)[Fuc(a1-4)]GlcNAc(b1-3)Gal(b1-3)[Fuc(a1-4)]GlcNAc
# How it was run: as §1
# [16] = target: Gal(b1-4)GlcNAc(b1-2)[Gal(b1-4)GlcNAc(b1-6)]Man(a1-6)[GlcNAc(b1-4)][Gal(b1-4)GlcNAc(b1-2)[Gal(b1-4)GlcNAc(b1-4)]Man(a1-3)]Man(b1-4)GlcNAc(b1-4)[Fuc(a1-6)]GlcNAc
# How it was run: as §1
# [17] = target: Gal(b1-4)GlcNAc(b1-3)Gal(b1-4)GlcNAc(b1-3)Gal(b1-4)GlcNAc(b1-2)Man(a1-3)[Gal(b1-4)GlcNAc(b1-3)Gal(b1-4)GlcNAc(b1-3)Gal(b1-4)GlcNAc(b1-2)Man(a1-6)]Man(b1-4)GlcNAc(b1-4)GlcNAc
# How it was run: as §1
# [18] = target: Gal(b1-4)GlcNAc(b1-3)Gal(b1-4)GlcNAc(b1-3)Gal(b1-4)GlcNAc(b1-3)Gal(b1-4)GlcNAc(b1-2)Man(a1-3)[Gal(b1-4)GlcNAc(b1-3)Gal(b1-4)GlcNAc(b1-3)Gal(b1-4)GlcNAc(b1-3)Gal(b1-4)GlcNAc(b1-2)Man(a1-6)]Man(b1-4)GlcNAc(b1-4)[Fuc(a1-6)]GlcNAc
# How it was run: as §1
# [19] = target: Gal(b1-4)GlcNAc(b1-3)Gal(b1-4)GlcNAc(b1-3)[Gal(b1-4)GlcNAc(b1-3)Gal(b1-4)GlcNAc(b1-6)]GalNAc
# How it was run: as §1
# [20] = target: Gal(b1-4)GlcNAc(b1-3)[Fuc(a1-3)GlcNAc(b1-6)]Gal(b1-4)Glc
# How it was run: as §1
# [21] = target: Gal3S(b1-3)[Fuc(a1-4)]GlcNAc
# How it was run: as §1
# [22] = target: Gal6P(b1-4)GlcNAc
# How it was run: as §1
# [23] = target: GalNAc(b1-3)Gal(a1-4)Gal(b1-4)GlcNAc(b1-3)Gal(b1-4)Glc
# How it was run: as §1
# [24] = target: GalNAc(b1-3)GalNAc
# How it was run: as §1
# [25] = target: GlcNAc(a1-4)Gal(b1-4)GlcNAc
# How it was run: as §1
# [26] = target: GlcNAc(a1-4)Gal(b1-4)GlcNAc(b1-3)Gal(b1-4)Glc
# How it was run: as §1
# [27] = target: GlcNAc(a1-4)Gal(b1-4)GlcNAc(b1-3)Gal(b1-4)GlcNAc
# How it was run: as §1
# [28] = target: GlcNAc(a1-4)Gal(b1-4)GlcNAc(b1-3)Gal(b1-4)GlcNAc(b1-3)Gal(b1-4)GlcNAc
# How it was run: as §1
# [29] = target: GlcNAc(b1-2)[GlcNAc(b1-6)]Man(a1-6)[GlcNAc(b1-4)][GlcNAc(b1-2)Man(a1-3)]Man(b1-4)GlcNAc(b1-4)GlcNAc
# How it was run: as §1
# [30] = target: GlcNAc(b1-3)Gal(b1-4)GlcNAc(b1-3)Gal(b1-4)GlcNAc(b1-2)Man(a1-3)[GlcNAc(b1-3)Gal(b1-4)GlcNAc(b1-3)Gal(b1-4)GlcNAc(b1-2)Man(a1-6)]Man(b1-4)GlcNAc(b1-4)[Fuc(a1-6)]GlcNAc
# How it was run: as §1
# [31] = target: GlcNAc(b1-3)Gal(b1-4)GlcNAc(b1-3)Gal(b1-4)GlcNAc(b1-3)GalNAc
# How it was run: as §1
# [32] = target: GlcNAc(b1-4)[GlcNAc(b1-6)]GalNAc
# How it was run: as §1
# [33] = target: GlcNAc(b1-6)GalNAc
# How it was run: as §1
# [34] = target: Man(a1-2)Man(a1-6)[Man(a1-3)]Man(a1-6)[Man(a1-2)Man(a1-2)Man(a1-3)]Man
# How it was run: as §1
# [35] = target: Man(b1-4)GlcNAc
# How it was run: as §1
# [36] = target: Neu5Ac(a2-3)Gal(b1-3)GlcNAc(b1-2)Man(a1-3)[GlcNAc(b1-4)][Neu5Ac(a2-3)Gal(b1-3)GlcNAc(b1-2)Man(a1-6)]Man(b1-4)GlcNAc(b1-4)GlcNAc
# How it was run: as §1
# [37] = target: Neu5Ac(a2-3)Gal(b1-4)GlcNAc(b1-2)Man(a1-3)[Neu5Ac(a2-3)Gal(b1-4)GlcNAc(b1-2)Man(a1-6)]Man(b1-4)GlcNAc(b1-4)GlcNAc
# How it was run: as §1
# [38] = target: Neu5Ac(a2-3)Gal(b1-4)GlcNAc(b1-3)Gal(b1-4)GlcNAc(b1-3)Gal(b1-4)GlcNAc(b1-2)Man(a1-3)[Neu5Ac(a2-3)Gal(b1-4)GlcNAc(b1-3)Gal(b1-4)GlcNAc(b1-3)Gal(b1-4)GlcNAc(b1-2)Man(a1-6)]GalNAc
# How it was run: as §1
# [39] = target: Neu5Ac(a2-3)Gal(b1-4)GlcNAc(b1-6)GalNAc
# How it was run: as §1
# [40] = target: Neu5Ac(a2-3)[GalNAc(b1-4)]Gal(b1-4)Glc
# How it was run: as §1
# [41] = target: Neu5Ac(a2-6)Gal(b1-4)GlcNAc(b1-2)Man(a1-3)Man(b1-4)GlcNAc(b1-4)GlcNAc
# How it was run: as §1
# [42] = target: Neu5Ac(a2-6)Gal(b1-4)GlcNAc(b1-2)Man(a1-3)[Neu5Ac(a2-3)Gal(b1-4)GlcNAc(b1-2)Man(a1-6)]Man(b1-4)GlcNAc(b1-4)GlcNAc
# How it was run: as §1
# [43] = target: Neu5Ac(a2-6)Gal(b1-4)GlcNAc(b1-3)Gal(b1-4)GlcNAc(b1-3)Gal(b1-4)GlcNAc(b1-2)Man(a1-3)[Neu5Ac(a2-6)Gal(b1-4)GlcNAc(b1-3)Gal(b1-4)GlcNAc(b1-3)Gal(b1-4)GlcNAc(b1-2)Man(a1-6)]GalNAc
# How it was run: as §1
# [44] = target: Neu5Ac(a2-6)Gal(b1-4)GlcNAc(b1-6)[Gal(b1-3)GlcNAc(b1-3)]Gal(b1-4)Glc
# How it was run: as §1
# [45] = target: Neu5Ac(a2-6)GlcNAc(b1-4)GlcNAc
# How it was run: as §1
# [46] = target: Neu5Ac(a2-8)Neu5Ac(a2-3)Gal(b1-3)GalNAc(b1-4)[Neu5Ac(a2-3)]Gal(b1-4)Glc
# How it was run: as §1
# [47] = target: Neu5Ac(a2-8)Neu5Ac(a2-3)[Gal(b1-3)GalNAc(b1-4)]Gal(b1-4)Glc
# How it was run: as §1
binder,measurement,setting,value
B1,glycan array binding signal (z-score),[1],-0.421
same,glycan array binding signal (z-score),[2],2.45
same,glycan array binding signal (z-score),[3],-0.234
same,glycan array binding signal (z-score),[4],-0.334
same,glycan array binding signal (z-score),[5],-0.417
same,glycan array binding signal (z-score),[6],-0.178
same,glycan array binding signal (z-score),[7],0.717
same,glycan array binding signal (z-score),[8],0.228
same,glycan array binding signal (z-score),[9],-0.656
same,glycan array binding signal (z-score),[10],0.406
same,glycan array binding signal (z-score),[11],0.039
same,glycan array binding signal (z-score),[12],-0.263
same,glycan array binding signal (z-score),[13],-0.706
same,glycan array binding signal (z-score),[14],1.91
same,glycan array binding signal (z-score),[15],-0.509
same,glycan array binding signal (z-score),[16],-0.245
same,glycan array binding signal (z-score),[17],2.41
same,glycan array binding signal (z-score),[18],2.99
same,glycan array binding signal (z-score),[19],4.09
same,glycan array binding signal (z-score),[20],-0.272
same,glycan array binding signal (z-score),[21],-0.44
same,glycan array binding signal (z-score),[22],-0.655
same,glycan array binding signal (z-score),[23],-0.055
same,glycan array binding signal (z-score),[24],-0.414
same,glycan array binding signal (z-score),[25],2.64
same,glycan array binding signal (z-score),[26],2.89
same,glycan array binding signal (z-score),[27],3.58
same,glycan array binding signal (z-score),[28],3.77
same,glycan array binding signal (z-score),[29],-0.56
same,glycan array binding signal (z-score),[30],2.48
same,glycan array binding signal (z-score),[31],-0.176
same,glycan array binding signal (z-score),[32],-0.154
same,glycan array binding signal (z-score),[33],-0.476
same,glycan array binding signal (z-score),[34],-0.466
same,glycan array binding signal (z-score),[35],-0.133
same,glycan array binding signal (z-score),[36],-0.296
same,glycan array binding signal (z-score),[37],0.029
same,glycan array binding signal (z-score),[38],4.83
same,glycan array binding signal (z-score),[39],0.04
same,glycan array binding signal (z-score),[40],0.054
same,glycan array binding signal (z-score),[41],0.065
same,glycan array binding signal (z-score),[42],-0.35
same,glycan array binding signal (z-score),[43],3.09
same,glycan array binding signal (z-score),[44],0.854
same,glycan array binding signal (z-score),[45],-0.135
same,glycan array binding signal (z-score),[46],-0.5
same,glycan array binding signal (z-score),[47],-0.306

# — the supplement of paper PMC8728848
